Source: PubChem BioAssay (NCI)
The panel holds about 79,000 compounds, 15% with a hit somewhere; the sample as a whole holds those more often. Activity calls are given as the source filed them. No stated cut-off is given here; in the data, active means growth inhibition above about 70%; inactive means the rest.

Tests used:
[1] = NCI Yeast Anticancer Drug Screen. Data for the rad52 strain (AID 147);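 further: 0% = growth of vehicle-treated control cultures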; conditions: S. cerevisiae rad52 mutant growth inhibition, stronger effect = higher value
How it was run: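 Screen used a yeast mutant impaired in DNA repair. After compound exposure, growth was measured. Values reflect inhibition compared with vehicle-treated cells.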

[2] = NCI Yeast Anticancer Drug Screen. Data for the wt1 strain (AID 149);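 further: 0% = growth of vehicle-treated wt1 cultures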; conditions: S. cerevisiae wt1 strain (SPY 50644) growth inhibition, stronger effect = higher value
How it was run: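 Vehicle-normalised growth inhibition; strain wt1; compound exposure.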

[3] = NCI Yeast Anticancer Drug Screen. Data for the rad50EPP+ strain (AID 151);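 further: 0% = growth of vehicle-treated control cultures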; conditions: S. cerevisiae rad50 mutant strain, stronger effect = higher value
How it was run: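 Exposing the rad50EPP+ strain to each compound, growth was compared with vehicle-only cultures to give inhibition.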

[4] = NCI Yeast Anticancer Drug Screen. Data for the mgt1 strain (AID 153); conditions: S. cerevisiae mgt1 mutant growth inhibition, stronger effect = higher value
How it was run: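 Genetically defined yeast (mgt1) treated with compound; inhibition of growth expressed against vehicle-treated controls.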

[5] = NCI Yeast Anticancer Drug Screen. Data for the rad50 strain (AID 155);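 further: 0% = growth of vehicle-only cultures of the same strain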; conditions: S. cerevisiae rad50 strain growth inhibition, stronger effect = higher value
How it was run: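 A DNA repair-deficient yeast mutant serves as the test organism; compound-induced growth inhibition is calculated against vehicle-treated cells.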

[6] = NCI Yeast Anticancer Drug Screen. Data for the mec2-1 strain (AID 157); conditions: S. cerevisiae mec2-1 strain, stronger effect = higher value
How it was run: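 Readout is yeast growth inhibition, normalised to vehicle-treated controls, in the mec2-1 strain exposed to compound.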

[7] = NCI Yeast Anticancer Drug Screen. Data for the rad14 strain (AID 159);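 further: 0% = growth of vehicle-treated control cultures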; conditions: S. cerevisiae rad14 strain growth inhibition, stronger effect = higher value
How it was run: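 Vehicle-treated cultures served as the baseline for growth inhibition of a DNA repair-mutant yeast strain exposed to each compound.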

[8] = NCI Yeast Anticancer Drug Screen. Data for the sgs1 mgt1 strain (AID 161);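 further: 0% = growth of cultures given vehicle only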; conditions: S. cerevisiae sgs1 mgt1 strain, stronger effect = higher value
How it was run: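 Growth of a repair-deficient yeast mutant was monitored after compound treatment and expressed as inhibition relative to vehicle-treated cultures.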

[9] = NCI Yeast Anticancer Drug Screen. Data for the CLN2oe strain (AID 163);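 further: 0% = growth of vehicle-only control cultures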; conditions: S. cerevisiae CLN2oe strain, stronger effect = higher value
How it was run: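 Values reflect how much compound exposure reduced yeast growth, referenced to vehicle-exposed cells. Assay organism is a strain with a defined genetic change affecting cell-cycle control.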

[10] = NCI Yeast Anticancer Drug Screen. Data for the cln2 rad14 strain (AID 165);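 further: 0% = growth equal to vehicle treated cultures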; conditions: S. cerevisiae cln2 rad14 strain, stronger effect = higher value
How it was run: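 Relative to vehicle controls, growth inhibition of compound-treated cln2 rad14 yeast was recorded.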

[11] = NCI Yeast Anticancer Drug Screen. Data for the bub3 strain (AID 167); conditions: S. cerevisiae bub3 mutant strain, stronger effect = higher value
How it was run: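 Inhibition values come from growth of compound-treated mutant yeast normalised to vehicle-treated controls.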

[12] = NCI Yeast Anticancer Drug Screen. Data for the wt2 strain (AID 169);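 further: 0% = growth of vehicle-treated yeast cultures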; conditions: S. cerevisiae wt2 strain growth inhibition, stronger effect = higher value
How it was run: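 Values express reduction in yeast growth under compound treatment, referenced to vehicle-treated cells.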

[13] = NCI Yeast Anticancer Drug Screen. Data for the mlh1 strain (AID 171);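 further: 0% = growth of vehicle-treated control cultures of the same strain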; conditions: S. cerevisiae mlh1 strain growth inhibition, stronger effect = higher value
How it was run: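 Steps: expose the defined-mutant yeast strain to compound; expose a parallel culture to vehicle; measure growth; express compound effect as inhibition relative to the vehicle culture.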

[14] = NCI Yeast Anticancer Drug Screen. Data for the sgs1 strain (AID 173);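 further: 0% = growth of vehicle-only control cultures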; conditions: S. cerevisiae sgs1 mutant, stronger effect = higher value
How it was run: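 Treat defined-mutant yeast with compound; measure growth; calculate inhibition relative to vehicle-treated cells.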

[15] = NCI Yeast Anticancer Drug Screen. Data for the mlh1 rad18 strain (AID 175); conditions: S. cerevisiae mlh1 rad18 strain growth inhibition, stronger effect = higher value
How it was run: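 Test agents were incubated with a yeast strain of defined genotype (DNA damage repair defect). Inhibition of growth was derived by comparison with vehicle-exposed cultures.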

[16] = at 5.0 µM (retest, dose inferred, filed as 0.5)
[17] = at 50.0 µM (retest, dose inferred, filed as 5.0)

Measured: growth inhibition

Cc1ccc2c3ccc4c(c3n(C)c2c1)C(=O)C=CC4=O
active: [3]; at 33.0 µM 76% | [3]; at 100.0 µM 91% | [4]; at 100.0 µM 78% | [11]; [17] 80% | [13]; at 100.0 µM 81% | [15]; [17] 77%
inactive: [1]; at 1.2 µM -55% | [1]; at 3.7 µM -66% | [1]; at 11.0 µM -53% | [1]; at 33.0 µM -37% | [1]; at 100.0 µM 22% | [2]; at 1.2 µM -22% | [2]; at 3.7 µM -16% | [2]; at 11.0 µM -18% | [2]; at 33.0 µM -1% | [2]; at 100.0 µM 33% | [3]; at 1.2 µM -3% | [3]; at 3.7 µM 24% | [3]; at 11.0 µM 31% | [4]; at 1.2 µM 20% | [4]; at 3.7 µM 11% | [4]; at 11.0 µM 22% | [4]; at 33.0 µM 40% | [5]; at 1.2 µM -4% | [5]; at 3.7 µM -5% | [5]; [16] 7% | [5]; at 11.0 µM 3% | [5]; at 33.0 µM 10% | [5]; [17] 49% | [5]; at 50.0 µM 57.8% | [5]; at 100.0 µM 53% | [6]; at 1.2 µM -22% | [6]; at 3.7 µM -11% | [6]; [16] 7% | [6]; at 11.0 µM -3% | [6]; at 33.0 µM 23% | [6]; [17] 42% | [6]; at 50.0 µM 51.5% | [6]; at 100.0 µM 66% | [7]; at 1.2 µM -9% | [7]; at 3.7 µM -12% | [7]; at 11.0 µM -9% | [7]; at 33.0 µM -6% | [7]; at 100.0 µM 59% | [8]; [16] 9% | [8]; [17] 58% | [8]; at 50.0 µM 67.2% | [9]; at 1.2 µM -5% | [9]; at 3.7 µM -4% | [9]; at 11.0 µM -3% | [9]; at 33.0 µM 9% | [9]; at 100.0 µM 27% | [10]; [16] 18% | [10]; [17] 50% | [10]; at 50.0 µM 33.7% | [11]; at 1.2 µM -14% | [11]; at 3.7 µM -1% | [11]; [16] 43% | [11]; at 11.0 µM -11% | [11]; at 33.0 µM 16% | [11]; at 50.0 µM 61.2% | [11]; at 100.0 µM 56% | [12]; at 1.2 µM -47% | [12]; at 3.7 µM -28% | [12]; at 11.0 µM -30% | [12]; at 33.0 µM -29% | [12]; at 100.0 µM 38% | [13]; at 1.2 µM -10% | [13]; at 3.7 µM -3% | [13]; at 11.0 µM 16% | [13]; at 33.0 µM 46% | [14]; at 1.2 µM -32% | [14]; at 3.7 µM -24% | [14]; at 11.0 µM -16% | [14]; at 33.0 µM 16% | [14]; at 100.0 µM 63% | [15]; [16] 21% | [15]; at 50.0 µM 68%

COc1ccc(C(NCCNC(c2ccc(OC)c(OC)c2)c2cc3c(cc2O)OCO3)c2cc3c(cc2O)OCO3)cc1OC (stereo unspecified)
active: [1]; at 33.0 µM 89% | [1]; at 100.0 µM 99% | [2]; at 100.0 µM 99% | [3]; at 33.0 µM 87% | [3]; at 100.0 µM 97% | [4]; at 100.0 µM 99% | [5]; at 33.0 µM 74% | [5]; at 100.0 µM 99% | [6]; at 33.0 µM 78% | [6]; [17] 95% | [6]; at 100.0 µM 99% | [7]; at 33.0 µM 92% | [7]; at 100.0 µM 99% | [8]; at 50.0 µM 72.2% | [9]; at 100.0 µM 98% | [11]; at 100.0 µM 98% | [12]; at 100.0 µM 99% | [13]; at 33.0 µM 84% | [13]; at 100.0 µM 99% | [14]; at 100.0 µM 99%
inactive: [1]; at 1.2 µM -1% | [1]; at 3.7 µM -6% | [1]; at 11.0 µM 7% | [2]; at 1.2 µM 4% | [2]; at 3.7 µM -2% | [2]; at 11.0 µM 2% | [2]; at 33.0 µM 29% | [3]; at 1.2 µM -6% | [3]; at 3.7 µM -11% | [3]; at 11.0 µM 10% | [4]; at 1.2 µM 2% | [4]; at 3.7 µM 4% | [4]; at 11.0 µM 3% | [4]; at 33.0 µM 3% | [5]; at 1.2 µM 4% | [5]; at 3.7 µM -10% | [5]; [16] -12% | [5]; at 11.0 µM 19% | [5]; [17] 7% | [5]; at 50.0 µM 38.2% | [6]; at 1.2 µM -1% | [6]; at 3.7 µM 1% | [6]; [16] -11% | [6]; at 11.0 µM 9% | [6]; at 50.0 µM 27.9% | [7]; at 1.2 µM 1% | [7]; at 3.7 µM 5% | [7]; at 11.0 µM 27% | [8]; [16] 4% | [8]; [17] 48% | [9]; at 1.2 µM -6% | [9]; at 3.7 µM 1% | [9]; at 11.0 µM 7% | [9]; at 33.0 µM 18% | [10]; [16] -29% | [10]; [17] 23% | [10]; at 50.0 µM 41.2% | [11]; at 1.2 µM -1% | [11]; at 3.7 µM -6% | [11]; [16] -21% | [11]; at 11.0 µM 0% | [11]; at 33.0 µM 15% | [11]; [17] 28% | [11]; at 50.0 µM 54.8% | [12]; at 1.2 µM -1% | [12]; at 3.7 µM -2% | [12]; at 11.0 µM 7% | [12]; at 33.0 µM 50% | [13]; at 1.2 µM 2% | [13]; at 3.7 µM 1% | [13]; at 11.0 µM 12% | [14]; at 1.2 µM 2% | [14]; at 3.7 µM 0% | [14]; at 11.0 µM 4% | [14]; at 33.0 µM 63% | [15]; [16] -29% | [15]; [17] 34% | [15]; at 50.0 µM 46.6%
